# According to the supplement of paper PMC8728848:
# The full list was thinned out, with the strongest signals kept by preference.
# B1: ABA (Agaricus bisporus), Q00022 (protein)
# chain: MTYTISIRVYQTTPKGFFRPVERTNWKYANGGTWDEVRGEYVLTMGGSGTSGSLRFVSSDTDESFVATFGVHNYKRWCDIVTNLTNEQTALVINQEYYGVPIRDQARENQLTSYNVANAKGRRFAIEYTVTEGDNLKANLIIG
# Key:
# Assay in all cases: glycan array binding signal (z-score within array); higher = stronger binding
# Conditions in all cases: glycan notation: IUPAC condensed, linker removed
# [1] = biological target: Fuc(a1-2)Gal(b1-3)GalNAc(a1-3)[Fuc(a1-2)]Gal(b1-4)Glc
# Outline: (§1)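 The Consortium for Functional Glycomics database supplied 3228 glycan arrays, of which those lacking an available protein sequence were dropped. The binding signal, a within-array Z-score, was averaged across arrays of the same protein sequence and across linkers. Negative scores can be read as non-binding.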
# [2] = biological target: Fuc(a1-2)Gal(b1-3)GalNAc(a1-3)[Fuc(a1-2)]Gal(b1-4)GlcNAc
# Outline: as §1
# [3] = biological target: Fuc(a1-2)Gal(b1-3)GalNAc(b1-4)[Neu5Ac(a2-3)]Gal(b1-4)Glc
# Outline: as §1
# [4] = biological target: Fuc(a1-2)Gal(b1-3)GlcNAc(b1-3)[Fuc(a1-2)Gal(b1-3)GlcNAc(b1-6)]GalNAc
# Outline: as §1
# [5] = biological target: Fuc(a1-2)Gal(b1-4)GlcNAc(b1-2)[Fuc(a1-2)Gal(b1-4)GlcNAc(b1-4)]Man(a1-3)[Fuc(a1-2)Gal(b1-4)GlcNAc(b1-2)Man(a1-6)]Man(b1-4)GlcNAc(b1-4)GlcNAc
# Outline: as §1
# [6] = biological target: Fuc(a1-2)Gal(b1-4)GlcNAc(b1-3)Gal(b1-4)GlcNAc(b1-2)Man(a1-3)[Fuc(a1-2)Gal(b1-4)GlcNAc(b1-3)Gal(b1-4)GlcNAc(b1-2)Man(a1-6)]Man(b1-4)GlcNAc(b1-4)GlcNAc
# Outline: as §1
# [7] = biological target: Fuc(a1-2)Gal(b1-4)GlcNAc6S
# Outline: as §1
# [8] = biological target: Fuc(a1-2)Gal(b1-4)[Fuc(a1-3)]GlcNAc(b1-2)[Fuc(a1-2)Gal(b1-4)[Fuc(a1-3)]GlcNAc(b1-4)]Man(a1-3)[Fuc(a1-2)Gal(b1-4)[Fuc(a1-3)]GlcNAc(b1-2)Man(a1-6)]Man(b1-4)GlcNAc(b1-4)GlcNAc
# Outline: as §1
# [9] = biological target: Fuc(a1-2)[Gal(a1-3)]Gal(b1-3)GalNAc
# Outline: as §1
# [10] = biological target: Fuc(a1-2)[Gal(a1-3)]Gal(b1-4)[Fuc(a1-3)]GlcNAc
# Outline: as §1
# [11] = biological target: Fuc(a1-3)[Gal(b1-4)]GlcNAc(b1-3)Gal(b1-3)[Fuc(a1-4)]GlcNAc
# Outline: as §1
# Gal(a1-3)Gal(b1-3)GlcNAc = biological target: Gal(a1-3)Gal(b1-3)GlcNAc
# Outline: as §1
# Gal(a1-3)GalNAc = biological target: Gal(a1-3)GalNAc
# Outline: as §1
# [12] = biological target: Gal(b1-3)GalNAc(a1-3)[Fuc(a1-2)]Gal(b1-4)Glc
# Outline: as §1
# [13] = biological target: Gal(b1-3)GalNAc(a1-3)[Fuc(a1-2)]Gal(b1-4)GlcNAc
# Outline: as §1
# [14] = biological target: Gal(b1-3)GlcNAc(b1-3)Gal(b1-4)[Fuc(a1-3)]GlcNAc
# Outline: as §1
# [15] = biological target: Gal(b1-3)GlcNAc(b1-6)GalNAc
# Outline: as §1
# Gal(b1-4)Glc6S = biological target: Gal(b1-4)Glc6S
# Outline: as §1
# [16] = biological target: Gal(b1-4)GlcNAc(b1-2)Man(a1-6)[GlcNAc(b1-2)Man(a1-3)]Man(b1-4)GlcNAc(b1-4)GlcNAc
# Outline: as §1
# [17] = biological target: Gal(b1-4)GlcNAc(b1-2)[Gal(b1-4)GlcNAc(b1-4)]Man(a1-3)[GlcNAc(b1-4)][Gal(b1-4)GlcNAc(b1-2)Man(a1-6)]Man(b1-4)GlcNAc(b1-4)GlcNAc
# Outline: as §1
# [18] = biological target: Gal(b1-4)GlcNAc(b1-3)Gal(b1-4)GlcNAc(b1-2)Man(a1-3)[Gal(b1-4)GlcNAc(b1-3)Gal(b1-4)GlcNAc(b1-2)Man(a1-6)]Man(b1-4)GlcNAc(b1-4)GlcNAc
# Outline: as §1
# [19] = biological target: Gal(b1-4)GlcNAc(b1-3)Gal(b1-4)GlcNAc(b1-3)[Gal(b1-4)GlcNAc(b1-3)Gal(b1-4)GlcNAc(b1-6)]GalNAc
# Outline: as §1
# Gal(b1-4)GlcNAc6P = biological target: Gal(b1-4)GlcNAc6P
# Outline: as §1
# Gal3S(b1-3)GalNAc = biological target: Gal3S(b1-3)GalNAc
# Outline: as §1
# Gal3S4S(b1-4)GlcNAc = biological target: Gal3S4S(b1-4)GlcNAc
# Outline: as §1
# GalNAc(a1-3)Gal = biological target: GalNAc(a1-3)Gal
# Outline: as §1
# GalNAc(b1-3)GalNAc = biological target: GalNAc(b1-3)GalNAc
# Outline: as §1
# [20] = biological target: GlcNAc(b1-2)Man(a1-3)[GlcNAc(b1-2)Man(a1-6)]Man(b1-4)GlcNAc(b1-4)GlcNAc
# Outline: as §1
# [21] = biological target: GlcNAc(b1-2)Man(a1-3)[GlcNAc(b1-4)][GlcNAc(b1-2)Man(a1-6)]Man(b1-4)GlcNAc(b1-4)GlcNAc
# Outline: as §1
# [22] = biological target: GlcNAc(b1-2)[GlcNAc(b1-4)]Man(a1-3)[GlcNAc(b1-4)][GlcNAc(b1-2)[GlcNAc(b1-6)]Man(a1-6)]Man(b1-4)GlcNAc(b1-4)[Fuc(a1-6)]GlcNAc
# Outline: as §1
# [23] = biological target: GlcNAc(b1-3)Gal(b1-4)GlcNAc(b1-3)Gal(b1-4)GlcNAc(b1-2)Man(a1-3)[GlcNAc(b1-3)Gal(b1-4)GlcNAc(b1-3)Gal(b1-4)GlcNAc(b1-2)Man(a1-6)]Man(b1-4)GlcNAc(b1-4)[Fuc(a1-6)]GlcNAc
# Outline: as §1
# [24] = biological target: GlcNAc(b1-3)Gal(b1-4)GlcNAc(b1-6)[GlcNAc(b1-3)Gal(b1-3)]GalNAc
# Outline: as §1
# [25] = biological target: GlcNAc(b1-4)GlcNAc(b1-4)GlcNAc
# Outline: as §1
# Kdn(a2-3)Gal(b1-3)GalNAc = biological target: Kdn(a2-3)Gal(b1-3)GalNAc
# Outline: as §1
# Kdn(a2-6)Gal(b1-4)GlcNAc = biological target: Kdn(a2-6)Gal(b1-4)GlcNAc
# Outline: as §1
# [26] = biological target: Man(a1-2)Man(a1-3)[Man(a1-2)Man(a1-6)]Man(a1-6)[Man(a1-2)Man(a1-2)Man(a1-3)]Man(b1-4)GlcNAc(b1-4)GlcNAc
# Outline: as §1
# [27] = biological target: Man(a1-3)[Man(a1-6)]Man(a1-6)[Man(a1-2)Man(a1-3)]Man(b1-4)GlcNAc(b1-4)GlcNAc
# Outline: as §1
# [28] = biological target: Neu5Ac(a2-3)Gal(b1-4)GlcNAc(b1-3)Gal(b1-4)GlcNAc(b1-2)Man(a1-3)[Neu5Ac(a2-3)Gal(b1-4)GlcNAc(b1-3)Gal(b1-4)GlcNAc(b1-2)Man(a1-6)]Man(b1-4)GlcNAc(b1-4)GlcNAc
# Outline: as §1
# [29] = biological target: Neu5Ac(a2-3)Gal(b1-4)GlcNAc(b1-3)Gal(b1-4)GlcNAc(b1-3)Gal(b1-4)GlcNAc(b1-2)Man(a1-3)[Neu5Ac(a2-3)Gal(b1-4)GlcNAc(b1-3)Gal(b1-4)GlcNAc(b1-3)Gal(b1-4)GlcNAc(b1-2)Man(a1-6)]GalNAc
# Outline: as §1
# [30] = biological target: Neu5Ac(a2-3)Gal(b1-4)GlcNAc(b1-3)Gal(b1-4)GlcNAc(b1-3)[Neu5Ac(a2-3)Gal(b1-4)GlcNAc(b1-3)Gal(b1-4)GlcNAc(b1-6)]GalNAc
# Outline: as §1
# [31] = biological target: Neu5Ac(a2-3)GalNAc(b1-4)GlcNAc
# Outline: as §1
# [32] = biological target: Neu5Ac(a2-3)[GalNAc(b1-4)]Gal(b1-4)Glc
# Outline: as §1
# [33] = biological target: Neu5Ac(a2-3)[GalNAc(b1-4)]Gal(b1-4)GlcNAc(b1-3)GalNAc
# Outline: as §1
# [34] = biological target: Neu5Ac(a2-6)Gal(b1-4)GlcNAc(b1-3)Gal(b1-4)GlcNAc(b1-3)GalNAc
# Outline: as §1
# [35] = biological target: Neu5Ac(a2-6)Gal(b1-4)GlcNAc(b1-3)Gal(b1-4)GlcNAc(b1-3)[Neu5Ac(a2-6)Gal(b1-4)GlcNAc(b1-3)Gal(b1-4)GlcNAc(b1-6)]GalNAc
# Outline: as §1
# [36] = biological target: Neu5Ac(a2-6)Gal(b1-4)GlcNAc(b1-6)[Gal(b1-3)GlcNAc(b1-3)]Gal(b1-4)Glc
# Outline: as §1
# [37] = biological target: Neu5Ac(a2-6)GlcNAc(b1-4)GlcNAc
# Outline: as §1
# [38] = biological target: Neu5Ac(a2-8)Neu5Ac(a2-3)Gal(b1-4)Glc
# Outline: as §1
# [39] = biological target: Neu5Ac(a2-8)Neu5Ac(a2-8)Neu5Ac
# Outline: as §1
# Neu5Ac(b1-6)GalNAc = biological target: Neu5Ac(b1-6)GalNAc
# Outline: as §1
binder,measurement,setting,value
B1,glycan array binding signal (z-score),[1],-0.201
same,glycan array binding signal (z-score),[2],0.475
same,glycan array binding signal (z-score),[3],-0.192
same,glycan array binding signal (z-score),[4],-0.172
same,glycan array binding signal (z-score),[5],-0.048
same,glycan array binding signal (z-score),[6],-0.157
same,glycan array binding signal (z-score),[7],-0.289
same,glycan array binding signal (z-score),[8],0.231
same,glycan array binding signal (z-score),[9],-0.239
same,glycan array binding signal (z-score),[10],-0.155
same,glycan array binding signal (z-score),[11],-0.058
same,glycan array binding signal (z-score),Gal(a1-3)Gal(b1-3)GlcNAc,-0.192
same,glycan array binding signal (z-score),Gal(a1-3)GalNAc,-0.118
same,glycan array binding signal (z-score),[12],3.56
same,glycan array binding signal (z-score),[13],3.27
same,glycan array binding signal (z-score),[14],-0.245
same,glycan array binding signal (z-score),[15],-0.25
same,glycan array binding signal (z-score),Gal(b1-4)Glc6S,-0.203
same,glycan array binding signal (z-score),[16],2.81
same,glycan array binding signal (z-score),[17],-0.25
same,glycan array binding signal (z-score),[18],2.52
same,glycan array binding signal (z-score),[19],1.8
same,glycan array binding signal (z-score),Gal(b1-4)GlcNAc6P,-0.104
same,glycan array binding signal (z-score),Gal3S(b1-3)GalNAc,2.46
same,glycan array binding signal (z-score),Gal3S4S(b1-4)GlcNAc,-0.254
same,glycan array binding signal (z-score),GalNAc(a1-3)Gal,-0.234
same,glycan array binding signal (z-score),GalNAc(b1-3)GalNAc,0.071
same,glycan array binding signal (z-score),[20],5.72
same,glycan array binding signal (z-score),[21],2.54
same,glycan array binding signal (z-score),[22],-0.287
same,glycan array binding signal (z-score),[23],1.39
same,glycan array binding signal (z-score),[24],2.74
same,glycan array binding signal (z-score),[25],-0.093
same,glycan array binding signal (z-score),Kdn(a2-3)Gal(b1-3)GalNAc,0.099
same,glycan array binding signal (z-score),Kdn(a2-6)Gal(b1-4)GlcNAc,-0.239
same,glycan array binding signal (z-score),[26],0.46
same,glycan array binding signal (z-score),[27],2.82
same,glycan array binding signal (z-score),[28],2.72
same,glycan array binding signal (z-score),[29],2.8
same,glycan array binding signal (z-score),[30],0
same,glycan array binding signal (z-score),[31],-0.276
same,glycan array binding signal (z-score),[32],-0.249
same,glycan array binding signal (z-score),[33],1.31
same,glycan array binding signal (z-score),[34],-0.201
same,glycan array binding signal (z-score),[35],2.26
same,glycan array binding signal (z-score),[36],-0.255
same,glycan array binding signal (z-score),[37],-0.229
same,glycan array binding signal (z-score),[38],-0.267
same,glycan array binding signal (z-score),[39],-0.247
same,glycan array binding signal (z-score),Neu5Ac(b1-6)GalNAc,-0.191
